These results are taken from PubChem BioAssay (NCATS).

Inconclusive results are not listed. A call without a number means that no potency is given here. Calls of active or inactive are those of the source. Calls follow the shape of the dose curve; as a rule, active = well fitted cell-killing curve with a large enough effect; inconclusive = small, poorly fitted or top-dose-only effect, or effect the other way; inactive = no such curve, though single readings can be large or run the other way.
Potency is read from the fitted curve at half-maximal effect.

The nature of the test: Quantitative High-Throughput drug screen in 47 multiple myeloma cell lines against the NCATS MIPE library collection: OCIMY1_PLB cell viability assay (AID 1918979). Also: nearly all actives have a fitted effect of over 35% in size. To be noted: OCI-MY1 myeloma viability, CellTiter-Glo ATP, 48 h; series mostly up to 45.8 µM. The text has this: PI: Beverly A. Mock Ph.D.
Laboratory of Cancer Biology and Genetics,
Center for Cancer Research, National Cancer Institute,
National Institute of Health, Bethesda, Maryland
Drug resistance and disease progression are common in multiple myeloma (MM) patients, underscoring the need for new therapeutic combinations. […] We hypothesized that effective combinations would reduce MYC expression and enhance p16 activity. […] These preclinical data identify potentially useful drug combinations for evaluation in drug-resistant MM and reveal potential mechanisms of combined drug sensitivity.
Described herein is the primary MIPE qHTS used to cherrypick compounds. Validated compounds were then further tested for potential synergistic activiy.
[1] Peat TJ, Gaikwad SM, Dubois W, Gyabaah-Kessie N, Zhang S, Gorjifard S, Phyo Z, Andres M, Hughitt VK, Simpson RM, Miller MA, Girvin AT, Taylor A, Williams D, D'Antonio N, Zhang Y, Rajagopalan A, Flietner E, Wilson K, Zhang X, Shinn P, Klumpp-Thomas C, McKnight C, Itkin Z, Chen L, Kazandijian D, Zhang J, Michalowski AM, Simmons JK, Keats J, Thomas CJ, Mock BA. Drug combinations identified by high-throughput screening promote cell cycle transition and upregulate Smad pathways in myeloma. Cancer Lett. 2023 Aug 1;568:216284. doi: 10.1016/j.canlet.2023.216284. Epub 2023 Jun 24. PMID: 37356470; PMCID: PMC10408729.
SEQUENCE No. (e.g., 1, 2, 3, etc.); […] (e.g., Cells, Incubation, Reagent, etc.); VALUE and DESCRIPTION.
1; Cells; 5 uL; white, solid bottom 1536-well Greiner assay plate.
2; Compounds; 23 nL; Kalypsis pin tool (Wako USA) equipped with a 1536-well pin head to transfer to the assay plates.
3; Incubation; 48 hours; 37C incubation.
4; Reagent;5uL; CellTiter Glo (Promega).
5; Detector; 425V; Luminescence; Viewlux PerkinElmer.
NOTES (numbers refer to Sequence numbers above)
1. The cell-based screening methods employed in this study were like those previously published. Briefly, the corresponding myeloma cell lines were screened in 1,536-well plates with 500 cells, 5-uL per well for inhibition of cell viability (assessed by measuring ATP levels with CellTiterGlo).
2. NCATS MIPE 4.0 library of approved and investigational drugs were added using the Kalypsis pin tool. Wells treated with DMSO only for 100% viability and media only for 0% viability were used as controls.
3. The assay plates were covered and incubated for 48 hours in a 37C, 5% CO2 incubator with controlled humidity.
4. After 48 hours, CellTilter-GloTM luminescent substrate mix (Promega) reagent was added to the assay plate and plates we incubated for 5 min at room temperature.
5. Signal was measured as median relative luminescence units on a ViewLux (PerkinElmer) multiplate reader.
[1] Heske CM, Davis MI, Baumgart JT, Wilson K, Gormally MV, Chen L, Zhang X, Ceribelli M, Duveau DY, Guha R, Ferrer M, Arnaldez FI, Ji J, Tran HL, Zhang Y, Mendoza A, Helman LJ, Thomas CJ. Matrix Screen Identifies Synergistic Combination of PARP Inhibitors and Nicotinamide Phosphoribosyltransferase (NAMPT) Inhibitors in Ewing Sarcoma. Clin Cancer Res. 2017 Dec 1;23(23):7301-7311. doi: 10.1158/1078-0432.CCR-17-1121. Epub 2017 Sep 12. PMID: 28899971; PMCID: PMC6636827.
For the molecule `Cc1cn([C@H]2C=C[C@@H](CO)O2)c(=O)[nH]c1=O`, the Potency entry is “inactive”. On to `O=C(c1ccc(OCCN2CCCCC2)cc1)c1c(-c2ccc(O)cc2)sc2cc(O)ccc12`, for which the Potency result was “inactive”. With `CCOC(=O)Nc1ccc(NCc2ccc(F)cc2)nc1N` the entry was “inactive”; with `Clc1ccc(C(c2ccccc2Cl)C(Cl)Cl)cc1` (stereo not given), 26.4 µM (active). With `CS(=O)(=O)Nc1ccc([N+](=O)[O-])cc1Oc1ccccc1` the entry was “inactive”; with `Cc1cnc(C(=O)NCCc2ccc(S(=O)(=O)NC(=O)NC3CCCCC3)cc2)cn1`, “inactive”; with `COc1ccc2[nH]cc(CCNC(C)=O)c2c1`, “inactive”. As for `NC(=O)NO`, the Potency is 0.662 µM (active). As to `NC(=O)OCC(COC(N)=O)c1ccccc1`, the Potency result is “inactive”.

For `CN(C)C(=N)N=C(N)N`, the Potency entry is “inactive”.

Consider `CC(C)NCC(O)COc1ccc(CCOCC2CC2)cc1` (stereo not given), for which the Potency result is “inactive”. The result for `NS(=O)(=O)c1cc2c(cc1Cl)NCNS2(=O)=O` reads “inactive”. Take `NCCCCCC(=O)O`: the Potency result is “inactive”. The result for `COc1ccc2c(c1)c(CC(=O)O)c(C)n2C(=O)c1ccc(Cl)cc1` reads “inactive”.

In the case of `CN1C2CCC1CC(OC(=O)C(CO)c1ccccc1)C2` (stereo not given), the Potency entry is “inactive”. The result for `CCCCc1oc2ccccc2c1C(=O)c1cc(I)c(OCCN(CC)CC)c(I)c1` reads 26.4 µM (active). The result for `COc1ccccc1OCCNCC(O)COc1cccc2[nH]c3ccccc3c12` (stereo not given) reads “inactive”.

In the case of `O=C1N(c2ccccc2)c2ccccc2C1(Cc1ccncc1)Cc1ccncc1`, the Potency entry was “inactive”. With `COc1ccccc1N1CCN(CC(O)COc2cccc3ccccc23)CC1` (stereo not given) the entry was “inactive”.

Turning to `CN1CCC(=C2c3ccccc3CC(=O)c3sccc32)CC1`, the Potency entry was “inactive”. In the case of `CC(C)(Oc1ccc(C2CC2(Cl)Cl)cc1)C(=O)O` (stereo not given), the Potency result is “inactive”. As for `CC(C(=O)O)c1cccc(C(=O)c2ccccc2)c1` (stereo not given), the Potency entry is “inactive”. The result for `C[C@](N)(Cc1ccc(O)c(O)c1)C(=O)O` reads 16.6 µM (active). As for `Cc1ccc(C(=O)Nc2ccc(S(=O)(=O)O)c3cc(S(=O)(=O)O)cc(S(=O)(=O)O)c23)cc1NC(=O)c1cccc(NC(=O)Nc2cccc(C(=O)Nc3cc(C(=O)Nc4ccc(S(=O)(=O)O)c5cc(S(=O)(=O)O)cc(S(=O)(=O)O)c45)ccc3C)c2)c1`, the Potency entry is “inactive”. For `CC1(CN2CCC(n3c(=O)[nH]c4ccccc43)CC2)OCc2ccccc2-n2cccc21` (stereo not given), the Potency entry was “inactive”.

As for `O=C(C1CCCCC1)N1CC(=O)N2CCc3ccccc3C2C1` (stereo not given), the Potency entry was “inactive”.

Regarding `CN(C)c1nc(N(C)C)nc(N(C)C)n1`, the Potency result was “inactive”. Turning to `Cc1cc(C(C)(C)C)c(O)c(C)c1CC1=NCCN1`, the Potency result was “inactive”.

In the case of `O=C1Cc2cc(CCN3CCN(c4nsc5ccccc45)CC3)c(Cl)cc2N1`, the Potency is 20.9 µM (active). For `C[C@@H]1CC(=O)NN=C1c1ccc(NN=C(C#N)C#N)cc1`, the Potency is 23.5 µM (active). For `Clc1ccc2nsnc2c1NC1=NCCN1`, the Potency result was “inactive”. The result for `Nc1nnc(-c2cccc(Cl)c2Cl)c(N)n1` reads “inactive”. For the molecule `CC(=O)OCC(CCn1cnc2cnc(N)nc21)COC(C)=O`, the Potency result is “inactive”. Turning to `Clc1ccc2c(c1)C(N1CCNCC1)=Nc1ccccc1O2`, the Potency entry is “inactive”.

As to `Cn1cnc2c1c(=O)[nH]c(=O)n2C`, the Potency was 23.5 µM (active). The result for `CCc1cccc2c3c([nH]c12)C(CC)(CC(=O)O)OCC3` (stereo not given) reads “inactive”. The result for `CN1CCN(C2=Nc3cc(Cl)ccc3Nc3ccccc32)CC1` reads “inactive”.

`CNCCCC12CCC(c3ccccc31)c1ccccc12`: the Potency was 20.9 µM (active). The result for `O=C1c2c(O)ccc(O)c2C(=O)c2c(NCCNCCO)ccc(NCCNCCO)c21` reads 13.2 µM (active); that for `COc1ccc(C2CNC(=O)C2)cc1OC1CCCC1` (stereo not given), “inactive”.
